Reference: a collection of fitness landscapes (doi:10.1016/j.celrep.2020.107928)
Whole data set: some 81,000 sequences, median “one-hybrid fitness for binding parS DNA” near -0.17, cut for the highest 2% near 0.51. The full list was thinned out, with the highest values kept by preference.

B1: Caulobacter ParB omega fusion; a variant is named by its letters at X, in order, B8GW30 (parent)
chain: MESVVVGEPGMSEGRRGLGRGLSALLGEVDAAPAQAPGEQLGGSREAPIEILQRNPDQPRRTFREEDLEDLSNSIREKGVLQPILVRPSPDTAGEYQIVAGERAWRAAQRAGLKTVPIMVRELDDLAVLEIGIIENVQRADLNVLEEALSYKVLMEKFERTQENIAQTIGKSXSHVANXMRLLXLPDEVQSYLVSGELTAXHARAIAAAADPVALAKQIIEGGLSVRETEALARKAPNLSAGKSKGGRPPRVKDTDTQALESDLSSVLGLDVSIDHRGSTGTLTITYATLEQLDDLCNRLTRGI

Variants of: B1
Assay: one-hybrid fitness for binding parS DNA (scaled: cognate 1, non-cognate 0); higher = stronger binding
Settings: with parS DNA site
Summary of the method: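 The reporter was HIS3, with the binding site 19 bp from the promoter, in E. coli USO used for bacterial one-hybrid selection of Caulobacter ParB libraries with four specificity codons randomised. Growth was on M9 lacking histidine, with 0.1 mM IPTG and 5 mM 3-AT, for 48 hours at 37°C. Illumina sequencing covered plasmids before and after selection; three replicate libraries were pooled and variants with under 10 reads dropped. A fitness score is the log change in variant-to-wild-type read ratio, rescaled to the cognate and non-cognate references.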

one-hybrid fitness for binding parS DNA, 0.995:
RLGG

one-hybrid fitness for binding parS DNA, 0.259:
RMVF

one-hybrid fitness for binding parS DNA, 0.793:
RKTC

one-hybrid fitness for binding parS DNA, 1.02:
RMQC
RIGG
RCDS

one-hybrid fitness for binding parS DNA, 0.257:
RYKF

one-hybrid fitness for binding parS DNA, 0.686:
RNAT

one-hybrid fitness for binding parS DNA, 0.703:
RIPG

one-hybrid fitness for binding parS DNA, 1.01:
RCGG

one-hybrid fitness for binding parS DNA, 0.22:
RVVF

one-hybrid fitness for binding parS DNA, 0.908:
RCNS

one-hybrid fitness for binding parS DNA, 0.707:
RSVT

one-hybrid fitness for binding parS DNA, 0.796:
RCRA

one-hybrid fitness for binding parS DNA, 0.951:
RHQC

one-hybrid fitness for binding parS DNA, 0.301:
RCYH

one-hybrid fitness for binding parS DNA, 0.442:
RIQY

one-hybrid fitness for binding parS DNA, 0.394:
RGNA

one-hybrid fitness for binding parS DNA, 0.825:
RKQC

one-hybrid fitness for binding parS DNA, 0.95:
RFTC

one-hybrid fitness for binding parS DNA, 0.43:
RLTN

one-hybrid fitness for binding parS DNA, 0.985:
RMTC

one-hybrid fitness for binding parS DNA, 0.619:
RCYA

one-hybrid fitness for binding parS DNA, 0.514:
RQPG

one-hybrid fitness for binding parS DNA, 0.233:
RIIH

one-hybrid fitness for binding parS DNA, 0.994:
RCQC

one-hybrid fitness for binding parS DNA, 0.962:
RITC

one-hybrid fitness for binding parS DNA, 0.495:
RLQY

one-hybrid fitness for binding parS DNA, 0.235:
RGDA

one-hybrid fitness for binding parS DNA, 0.651:
RRTS

one-hybrid fitness for binding parS DNA, 0.474:
RWRA

one-hybrid fitness for binding parS DNA, 0.415:
RTTN

one-hybrid fitness for binding parS DNA, 0.805:
RQIG

one-hybrid fitness for binding parS DNA, 0.302:
RHVN

one-hybrid fitness for binding parS DNA, 0.336:
RKTN

one-hybrid fitness for binding parS DNA, 0.602:
RSYA

one-hybrid fitness for binding parS DNA, 0.391:
RMKM

one-hybrid fitness for binding parS DNA, 0.57:
RFNA

one-hybrid fitness for binding parS DNA, 0.203:
RSNH

one-hybrid fitness for binding parS DNA, 0.393:
RVKM

one-hybrid fitness for binding parS DNA, 0.777:
RHKS

one-hybrid fitness for binding parS DNA, 0.26:
RFVN

one-hybrid fitness for binding parS DNA, 0.248:
RQIN

one-hybrid fitness for binding parS DNA, 0.97:
RSTC

one-hybrid fitness for binding parS DNA, 0.959:
RSNS

one-hybrid fitness for binding parS DNA, 0.346:
RLTM

one-hybrid fitness for binding parS DNA, 0.764:
RMKT

one-hybrid fitness for binding parS DNA, 0.899:
RYVG

one-hybrid fitness for binding parS DNA, 0.443:
RITY

one-hybrid fitness for binding parS DNA, 0.204:
RLGH
RCDP

one-hybrid fitness for binding parS DNA, 0.436:
RATN

one-hybrid fitness for binding parS DNA, 0.225:
RGYA
RLPN

one-hybrid fitness for binding parS DNA, 0.695:
RRTN

one-hybrid fitness for binding parS DNA, 0.515:
RSDA

one-hybrid fitness for binding parS DNA, 0.991:
RTTC

one-hybrid fitness for binding parS DNA, 0.365:
RHKN

one-hybrid fitness for binding parS DNA, 0.958:
RSQC

one-hybrid fitness for binding parS DNA, 0.722:
RTNA

one-hybrid fitness for binding parS DNA, 0.927:
RHVS

one-hybrid fitness for binding parS DNA, 0.998:
RLQC
RSGG

one-hybrid fitness for binding parS DNA, 0.573:
RNFT

one-hybrid fitness for binding parS DNA, 0.41:
RHTY

one-hybrid fitness for binding parS DNA, 0.939:
RSDS

one-hybrid fitness for binding parS DNA, 0.227:
CLRH

one-hybrid fitness for binding parS DNA, 0.4:
RKQY

one-hybrid fitness for binding parS DNA, 0.988:
RFKG

one-hybrid fitness for binding parS DNA, 0.941:
RVKG

one-hybrid fitness for binding parS DNA, 0.942:
RVVG

one-hybrid fitness for binding parS DNA, 0.469:
RLGN

one-hybrid fitness for binding parS DNA, 0.616:
RRTC

one-hybrid fitness for binding parS DNA, 0.875:
RMVT

one-hybrid fitness for binding parS DNA, 0.946:
RHTC

one-hybrid fitness for binding parS DNA, 0.924:
RIIG

one-hybrid fitness for binding parS DNA, 0.243:
RNAM

one-hybrid fitness for binding parS DNA, 1:
RIQC
RLIS
RCTC
RLTC

one-hybrid fitness for binding parS DNA, 0.46:
RFDA

one-hybrid fitness for binding parS DNA, 0.246:
RIGH

one-hybrid fitness for binding parS DNA, 0.2:
REGG

one-hybrid fitness for binding parS DNA, 0.836:
RRVG

one-hybrid fitness for binding parS DNA, 0.567:
RCDA

one-hybrid fitness for binding parS DNA, 0.982:
RATC

one-hybrid fitness for binding parS DNA, 0.29:
RWDA

one-hybrid fitness for binding parS DNA, 0.843:
RCVT

one-hybrid fitness for binding parS DNA, 0.496:
RGRA

one-hybrid fitness for binding parS DNA, 0.405:
RFTN

one-hybrid fitness for binding parS DNA, 0.425:
RWNA

one-hybrid fitness for binding parS DNA, 0.708:
RRKG

one-hybrid fitness for binding parS DNA, ≤ 0.2:
NRVQ
PLNP
RKQQ
REQC
RIQQ
RSQQ
RHQP
RHQD
VCLS
NNQG
QKHV
RMQL
NRQC
RLQQ
RMQF
RRQR
RPQC
RDQC
NGPC
QQNS
IKKF
DIKG
YPGG
FNTL
LPNG
RPNA
RPDA
RENA
RPRA
YTPK
NRGR
WRHM
TEAW
HGTW
PNLY
DLLY
RDRA
REDA
KFNA
RDDA
CFAA
RNLW
NVSV
DDCG
KMYG
QRCI
APES
SERT
LITT
MNRC
DIAI
ACMT
YQQG
RSPA
DSYA
RHVD
RHKP
KQDV
HTPC
AALR
WLII
YSML
RMKD
RMVR
TDKS
CMDR
TNLK
RLPD
RLIP
IHED
PMWM
NFVG
NFKG
RFKD
LLAH
KLSS
YSYS
RRKK
RRKF
RRVR
RRVQ
LFLG
SWLK
PTSL
QPAA
FRES
PPSL
SYQW
NTNA
DTNA
WHYV
HFVM
QFAC
RDGG
RIGD
RPGG
RSGK
HLHN
EVNR
RCWR
NFVA
MAPR
YLCV
DLKG
TWYC
TAYD
PPTG
RQIH
RQPD
RQPH
LCRT
CNIR
TNIS
ASKM
RSDH
RCNP
RPDS
RSDP
RPNS
RSND
FIST
SDVE
QNER
HDLW
GHTP
IPGC
FIPR
LDNV
RITR
RTTQ
RSTQ
RETC
RMTP
RMTR
QHHF
PRIV
VMLC
DQKI
NPVG
FASY
GGAS
RKTP
RDTC
RRTR
RHTH
RPTC
NRTC
MMQL
GRRM
RHSV
AKSG
REHW
EAGS
KYAG
ELVS
SVCS
LPIR
GTYV
VEST
SGLP
RATP
NFTC
REFP
GDAW
RNFK
RNAK
RNFF
VNTS
NGQK
QLDA
AVCE
APET
RRTQ
RRTD
RRTP
RRTH
APDT
CSER
DLWS
MGLC
GWAG
KEHC
RPVT
REVT
RDVT
CVDQ
ITTC
LKCF
HKKY
RIPR
RIPF
DMEL
CRVS
QASM
RYVD
RYVP
RYKQ
VKQG
RVKQ
RVVK
QSVI
DCRY
LYRG

one-hybrid fitness for binding parS DNA, 0.86:
RLPS

one-hybrid fitness for binding parS DNA, 0.63:
RRQC

one-hybrid fitness for binding parS DNA, 0.719:
RCNA

one-hybrid fitness for binding parS DNA, 0.77:
RFVG

one-hybrid fitness for binding parS DNA, 0.38:
RLIN

one-hybrid fitness for binding parS DNA, 0.398:
RIIY

one-hybrid fitness for binding parS DNA, 0.596:
RSNA

one-hybrid fitness for binding parS DNA, 0.91:
RYKG

one-hybrid fitness for binding parS DNA, 0.554:
RTDA

one-hybrid fitness for binding parS DNA, 0.605:
RSRA
